Only some compounds are listed: those with a hit (about 6.5% of all), similar ones and a draw of the others.
Lassa entry inh: blocks Lassa virus binding to or entry into cells | 1.2% of 300,000 active | Lassa virus pseudotype entry inhibition, cell reporter | Potency, µM (series often up to 37.9 µM), inactives show top-dose activity change, negative = inhibition, usual class: inhibitors; calls by dose curve; tested in HEK293 cells; note: potency is the fitted concentration of half-maximal effect; nearly all actives have a fitted effect of over 50% in size
MARV entry inh: Marburg virus entry inhibition. Marburg virus pseudotyped entry inhibition, cell reporter. Potency, µM (doses to about 37.8 µM), without a hit: at the highest dose activity change, negative = inhibition, usual class: inhibitors. 1.8% of 300,000 active. AID 540276; calls by dose curve; tested in HEK293 cells; note: potency is the fitted concentration of half-maximal effect
Vaccinia Venus: inhibitors of vaccinia virus (Venus reporter); Vaccinia virus Venus reporter expression, fluorescence; 0.46% of 330,000 active; Potency, µM (doses to about 36.5 µM), for the others: at the highest dose activity change, negative = inhibition, most hits filed as inhibitors; calls by dose curve; tested in A549 cells; note: potency is the fitted concentration of half-maximal effect; nearly all actives have a fitted effect of over 30% in size
HCMV inh: human cytomegalovirus inhibition; activity change, negative = inhibition, % at 57.5 µM; HFF cells, HCMV-luciferase reporter, 72 h; hits give low values; AID 1259415; 4.5% of 410,000 active; in the data active = activity change below about -60%; inconclusive = no clear call, values can overlap the other calls; inactive = above about -39%
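Two compound doses tested in HFFs infected with HCMV-luciferase, MOI 1 PFU/cell, 72 h at 37C. Lysate luminescence read with OneGlo; data normalized against buffer-only and 10uM Salinomycin inhibitor controls.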
FMDV antiviral: foot and mouth disease virus antiviral activity; FMDV antiviral cell-based qHTS; 1.2% of 410,000 active; Potency, µM (top dose mostly 57.9 µM), inactives show at the top dose activity change, negative = inhibition, usual class: inhibitors; calls by dose curve; tested in HEK293T cells; note: read-out not given here; potency is the fitted concentration of half-maximal effect; nearly all actives have a fitted effect of over 45% in size
VACV mCherry inh: inhibitors of vaccinia virus infection (mCherry reporter signal); Vaccinia virus mCherry reporter infection, fluorescence; Potency, µM (highest dose often 36.5 µM), inactives show top-dose activity change, negative = inhibition, hits mostly inhibitors; 0.63% of 310,000 active; calls by dose curve; tested in A549 cells; note: potency is the fitted concentration of half-maximal effect; nearly all actives have a fitted effect of over 35% in size
Active calls of the source: *; i = inactive; ? = inconclusive; . = no result given; ! = a repeat was not active; [ ] = remark or other dose. % is set by controls: 0 for no effect and ±100 for the full control effect.

SMILES | Lassa entry inh | MARV entry inh | Vaccinia Venus | HCMV inh | FMDV antiviral | VACV mCherry inh
Cc1cnc(SCc2ccccn2)nc1C1CCCN(C(=O)c2ccc3c(c2)OCO3)C1 (centres undefined) | . | . | -24.6% | . | -19.0% | -18.9%
O=C(Nc1ccc(SC(F)F)cc1)c1ccc2c(=O)n3c(nc2c1)CCC3 | . | . | . | -70.3* | ? | .
Cc1ccc2cc(-c3noc(C(C)(C)C)n3)c(=O)[nH]c2c1 | 11.8% | 19.2% | . | -14.7 | 25.7% | .
CC(=O)Nc1ccc(/C(C)=N/Nc2nc(N3CCOCC3)nc(N3CCOCC3)n2)cc1 | 10.8% | ? | -3.0% | -22.3 | -15.3% | -3.8%
COc1cccc(C(=O)/C=C/Nc2ccc(S(=O)(=O)Nc3cccc(C(C)=O)c3)cc2)c1 | ? | ? | ? | -35.1 | -22.9% | .
Cc1ccc(S(=O)(=O)N2CCN(c3ccnc4cc(Cl)ccc34)CC2)cc1 | -21.6%[46.1 µM] | 5.01µM* | -4.1% | -61.2* | -9.5% | -12.8%
CC(C)(C)C(=O)Nc1nnc([C@H]2C[C@H](O)[C@@H](CO)O2)s1 | . | . | -4.3% | 0.4 | -9.2% | i
CC(=O)OCCn1c2nc(=O)[nH]c(=O)c-2nc2cc(C)c(C)cc21 | . | . | . | -1.4 | -8.9% | .
COc1ccc(NC(=O)c2ccccn2)cc1 | ? | ? | -12.4% | . | 11.2µM* | .
CC(C)CC1C(=O)N(Cc2cn(CCC3OCCO3)nn2)CCS(=O)(=O)N1Cc1ccc(-c2ccc(F)cc2)cc1 (centres undefined) | -20.9%[46.1 µM] | . | -24.9% | -23.5 | -5.9% | -29.4%
Cc1nc(NC(=O)/C=C/c2ccccc2)sc1C(=O)N(C)C | 19.4% | ? | -23.9% | 42.8 | 36.0% | i
N#Cc1ccccc1Cn1cc(C(=O)c2cccs2)c2ccccc21 | -5.0% | 2.2%[46.1 µM] | -19.7% | -80.7* | -25.5% | i
Cc1ncc2c(c1CNC(=O)c1ccc3c(c1)OCO3)CCN(C(=O)c1cc3ccccc3o1)C2 | . | . | 5.9% | . | -7.8% | -10.7%
O=Cc1cn(Cc2cccc(F)c2)c2ccccc12 | ? | ? | -17.0% | 2.2 | ? | i
O=C(COC(=O)c1c2c(nc3ccccc13)CCN(Cc1ccccc1)C2)Nc1c(F)cccc1F | ? | ? | -18.5% | -96.3* | -14.5% | ?
c1ccc(CN2CCN(c3nc(NCc4ccco4)c4ccccc4n3)CC2)cc1 | 12.6µM* | ? | ? | -33.6 | 31.6µM* | ?
CCCC(=O)NC(c1ccc2c(c1)OCO2)c1cc(Cl)c2cccnc2c1O (centres undefined) | ? | ? | ? | . | -25.1% | 12.6µM*
CC(=O)c1c(C)n(CCc2ccc(Cl)cc2)c2ccc(O)cc12 | -4.8% | -8.3% | -9.2% | -38.3 | -13.5% | -16.3%
CC1(C(=O)Nc2ccc3c(c2)OCO3)CCN1C(=O)Cc1ccc(-c2ccccc2)cc1 (centres undefined) | . | . | -24.9% | -80.8* | 0.0% | ?
COc1ccc(NC(=O)CSc2nnc(-c3cccs3)o2)cc1 | 21.4%[46.1 µM] | ? | 0.1%[7.34 µM] | 81.7 | -14.3% | -6.7%[7.34 µM]
CC(=O)c1ccc(-c2ccc(C(=O)N(C)Cc3nc4ccccc4c(=O)[nH]3)o2)cc1 | . | . | . | -30.4 | 22.4µM* | .
CC1CCc2sc(C(=O)NCc3ccc(F)cc3)cc2C1 (centres undefined) | 4.9% | -5.7% | . | -3.9 | 37.9% | .
Cc1cccc2c1-c1sc(C(=O)N3CCN(c4cccc(Cl)c4)CC3)cc1CO2 | . | 19.7%[46.1 µM] | -2.0% | -8.5 | -12.2% | -7.0%
Cc1ccc(C(=O)Nc2ccccc2-c2ccccc2)o1 | 12.5% | -4.9% | -23.0% | -67.1* | 0.0% | .
Cc1cc(N/C=C/C(=O)c2cccs2)ccc1F | . | . | . | -101.2* | 21.9% | .
COc1ccc(OC)c(-c2csc(N(CC3CCCO3)C(=O)C3CCCCC3)n2)c1 (centres undefined) | -0.6% | -17.8% | . | -71.5* | 3.0% | .
COc1ccccc1-c1nnc(C2CCN(C(=O)c3cccc(C)c3)CC2)o1 | 3.1%[46.1 µM] | 3.7%[46.1 µM] | -9.9% | -64.6* | 10.5% | -13.6%

From PubChem BioAssay
